The test relates to MDA-MB-468 breast. Briefly: NCI-60 one-dose screen, 48 h (100 = growth as untreated, 0 = no growth, -100 = all killed). Conditions: 10 µM unless noted.

Each structure is given as a SMILES string. About 83,000 compounds went through this panel and 20% of them were active in at least one assay; those are over-represented in the sample as a whole.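 Assay: single dose, 48 h. Readout: percent growth (0 = no net growth; negative = cell death). Active: <10.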 A number with no mark means an inactive call. The source made the active and inactive calls.

Results on 80 molecules are retold here after PubChem BioAssay (NCI).

On to `N#CCCN(NC(=O)OCc1ccccc1)C(=O)OCc1ccccc1`, for which the growth was 116%. Regarding `Cc1ccc2nc(Cl)c(-c3nc4ccccc4o3)cc2c1`, the growth was 100%. With `CCCCO[C@@H]1C=C2[C@H]3CC(C)(C)C(=O)C[C@]3(C(=O)O[C@@H]3O[C@H](CO[C@@H]4O[C@H](CO)[C@@H](OC5OC(C)C(O)C(O)C5O)[C@H](O)[C@H]4O)[C@@H](O)[C@H](O)[C@H]3O)CC[C@@]2(C)[C@]2(C)CC[C@H]3C(C)(C)C(=O)CC[C@]3(C)[C@@H]12` (stereo not given in full), the growth is 101%. With `COc1ccccc1CNCCCN1C(=O)c2ccc3c4c(ccc(c24)C1=O)C(=O)N(CCCNCCCCN)C3=O` the figure was -55.7% (active); with `C[C@H]1[C@H](C)CC[C@]2(C(=O)NCC#CCN3CCN(C)CC3)CC[C@]3(C)C(=CC[C@@H]4[C@@]5(C)Cc6c([nH]c7ccccc67)C(C)(C)[C@@H]5CC[C@]43C)[C@H]12`, 90.1%. With `COc1cc(/C=C/c2cc(/C=C/c3ccc(O)c(OC)c3)n(C(=O)Nc3ccc(F)c(Cl)c3)n2)ccc1O`, the growth was -27.6% (active). `COc1cc(-c2nc(/C=C3/C(=O)Nc4ccccc43)c3ccccn23)cc(OC)c1OC`: the growth was 87.9%. With `COc1cc2c(c(OC)c1OC)CCC(c1cccc(C(=O)Nc3cccc(Br)c3)c1)O2` (stereo not given), the growth is 58.6%. `Cc1c(Cl)c(C)c(Cc2c(C)c(Cl)c(C)c(Cl)c2O)c(O)c1Cl`: the growth was -8.25% (active). In the case of `CSc1nc2nc3c(c(-c4ccc(C)cc4)c2c(=O)[nH]1)CN(C)C/C3=C\c1ccc(C)cc1`, the growth is 74.7%. `Cn1c(=O)c2nc(SCc3ccccc3)n(C)c2n(C)c1=O`: the growth was 103%. Take `CCCCCCSc1ncnc2nc[nH]c12`: the growth was 67.3%. Consider `c1ccc2c(c1)OC1OC2Oc2ccccc21`, for which the growth was 97.5%. Consider `Cc1ccc2[nH]c(=O)cc(-n3nncc3COc3ccc(C=O)cc3)c2c1`, for which the growth was 114%. Consider `COc1cc(-c2c3c(cn2S(=O)(=O)c2ccccc2)-c2nc(N)sc2CC3)cc(OC)c1OC`, for which the growth was 23.4%. With `O=c1oc2ccccc2cc1-c1csc(N/N=C/c2cc3ccccc3nc2Cl)n1` the figure was 105%; with `Cc1ccc(C(C(N)=O)C(C(N)=O)c2ccccc2)cc1` (stereo not given), 105%. Take `O=C(O)CCC(=O)OC[C@@H](NC(=O)C(Cl)Cl)[C@H](O)c1ccc([N+](=O)[O-])cc1`: the growth is 95.5%.

`COc1ccc2oc(-c3ccc(Cl)cc3)c(N3CCN(C)CC3)c2c1`: the growth was -53.5% (active).

Turning to `CS(=O)(=O)Nc1cccc(C(=O)NCc2ccc(N3CCOCC3)cc2)c1`, the growth is 93%. The same measure for `Cc1cccc(C)c1N=c1oc2ccc(Cl)cc2nc1-c1ccccc1O`: 94.8%; for `C=CCOc1ccc2c(c1)CC=C1[C@@H]2CC[C@]2(C)C(=O)/C(=N/O)C[C@@H]12`: 55.7%. With `C=C1C(=O)O[C@H]2[C@H]1CC/C(COC(=O)NCc1cc(OC)cc(OC)c1)=C\CC[C@@]1(C)O[C@@H]21` the figure was 10.2%; with `Cc1ccc(/C=C/c2c(C(=O)/C=C/c3ccccc3)c(C)nc3ccccc23)cc1`, 38.1%. With `Brc1ccc([I+]c2ccc(Br)cc2)cc1` the figure was 21.6%; with `CCc1cccc2c3c(sc12)C(c1ccc(Cl)cc1)C(C#N)=C(N)O3` (stereo not given), -7.98% (active). For the molecule `COc1ccc(/C(C)=C(\c2ccc(Cl)cc2)c2ccc(OCCN(C)C)cc2)cc1F`, the growth was 66.2%. The same measure for `COc1cc(/C=C(/c2ccccc2)[N+](=O)[O-])c(OC)c2c1OCO2`: -81.4% (active). With `CCN(CC)CCOc1ccc(/C(=C(\C)Cc2ccc(OC)cc2)c2ccc(O)cc2)cc1` the figure was -18.7% (active); with `COC1=CC(=O)c2nc(Cl)ccc2C1=O`, -51% (active). With `CC1(C)N=C(N)N=C(N)N1c1ccc(S(=O)(=O)Nc2nccs2)cc1`, the growth was 103%. Regarding `COc1ccc(C2C=C(c3ccc(Cl)c(Cl)c3)N=C3SC(C)=CN32)cc1OC` (stereo not given), the growth is 53.1%.

As to `O=C(O)c1c[nH]c2ccccc2c1=O`, the growth is 114%. The same measure for `COc1c(C)c2c(c(O)c1C/C=C(\C)CCC(=O)O)C(=O)OC2`: 37.9%. As to `Cn1cc(-c2ccc(-c3cn(C)c4ncccc34)[nH]2)c2cccnc21`, the growth is -23.7% (active). In the case of `COc1ccc(/C=N/Nc2cc(=O)[nH]c3ccc(Cl)cc23)cc1`, the growth is 78%. Take `Cn1cc(C(=O)c2nc(-c3c[nH]c4ccccc34)no2)c2cc(F)ccc21`: the growth was 63%. As for `CN(C)CCN(C)c1ccc2ncc(C#Cc3cncc(C(=O)Nc4ccc(CN5CCN(C)CC5)c(C(F)(F)F)c4)c3)n2n1`, the growth was 84.8%.

In the case of `COc1cccc(-c2nn(-c3ccccc3)cc2-c2ccnc(NCCNS(=O)(=O)c3cccc(F)c3)c2)c1`, the growth is 15.8%.

In the case of `COc1cc2c(Nc3ccc(S(N)(=O)=O)cc3)ncnc2c(OC)c1OC`, the growth is 84%. With `COc1ccc(Oc2nc(NC3CCCC3)nc(Sc3ccc(OC)cc3)n2)cc1` the figure was 93%; with `O=[N+]([O-])c1ccc(N=Nc2ccc(O)cc2O)cc1`, -4.48% (active). Regarding `COc1cc(OCc2cccc(-c3ccccc3)c2C)cc(OC)c1CN1CCCCC1C(=O)NCCOCCOCCN` (stereo not given), the growth is 30%. With `NC1N=C(SCC(=O)N2CCN(c3cc4c(cc3F)c(=O)c(C(=O)O)cn4C3CC3)CC2)NC(=O)/C1=C/c1ccc(Cl)cc1` (stereo not given) the figure was 111%.

With `Nc1nc(N)c2c(n1)NC(c1cccc(Nc3ccnc4cc(C(F)(F)F)ccc34)c1)CC(c1ccc(Br)cc1)=N2` (stereo not given), the growth is 41.9%.

On to `Cn1cc(C(=O)c2nc(-c3cn(C)c4ccc(F)cc34)no2)c2cc(F)ccc21`, for which the growth is 94.1%.

Consider `CS(=O)(=O)c1ccc2c(c1)c1c(n2Cc2ccc(Cl)cc2)CCCC1`, for which the growth was 50.4%. On to `CN1CCc2c(sc3nc4n(-c5ccc(Cl)cc5)cnn4c(=O)c23)C1`, for which the growth is 81.7%.

Turning to `COc1cc(-c2ccc3c(c2)NC(=O)/C3=C\c2ccc[nH]2)ccc1O`, the growth is 16.6%. `Cc1ccc(C2SCC(=O)N2Cc2ccccc2)cc1` (stereo not given): the growth was 87.3%.

With `Nc1ccc(CC(=O)O)c(N)c1`, the growth is 88.5%. The same measure for `COc1ccc(-c2nn(Cc3ccccc3)c3c2-c2oncc2CC3)cc1OC`: 99.9%; for `O=C(Nc1c2ccccc2nc2ccccc12)c1ccccc1CN1C(=O)c2ccccc2C1=O`: 0.8% (active).

Regarding `COc1cc(OC)cc(-c2n/c(=C\c3c(O)[nH]c4ccc(Cl)cc34)cc3c2=Nc2ccccc2-3)c1`, the growth was 98.1%. With `C#CC(C)(O)c1ccc(Cl)cc1` (stereo not given) the figure was 94.5%; with `CC(=O)O.CN1[CH-]N(Cc2ccc(C#N)cc2)c2ccccc21.[Ag+]`, 97%; with `CC[C@]12C=CCN3CC[C@@]4(c5cc([C@H]6CCC(=O)N6)c(OC)cc5N(C)[C@H]4[C@@](O)(C(=O)OC)[C@@H]1OC(C)=O)[C@@H]32`, 110% [2.5 µM]. Turning to `O=C1c2ccccc2C(=O)N1/N=C/c1ccc2c(c1)OCO2`, the growth was 103%. Regarding `O=C(N/N=C/c1cccnc1)c1ccccc1Nc1cccc(C(F)(F)F)c1`, the growth is 74.5%.

Turning to `COc1ccc(NS(=O)(=O)N2CCCCC2)cc1`, the growth is 105%.

As for `C=C1CCC2C(C)(CO)C(O)CCC2(C)C1CC(NCc1ccccc1)C1=CCOC1=O` (stereo not given), the growth was 98.9%. As for `O=C(CNC(=O)c1cccc2ccccc12)Nc1ccccc1Cc1ccccc1`, the growth was 13.7% [5 µM]. With `COC(=O)[C@H](C)NC(=O)NC(=O)NC(=O)CI` the figure was 70.2%; with `O=C(O)CS(=O)c1ccc(Cl)cc1` (stereo not given), 103%; with `N#Cc1c(-c2ccc(Cl)cc2)nc2c(-c3ccccc3)c(Nc3ccccc3)nn2c1N`, 53.4%. The same measure for `CCCCCCCCCCNC(=O)CCl`: 67.8%. For the molecule `COC(=O)[C@H](Cc1cn(C)cn1)NC(=O)[C@H](Cc1ccccc1)NC(=O)Nc1cc(C(F)(F)F)cc(C(F)(F)F)c1`, the growth is -69.6% [100 µM] (active). Consider `Nc1ccc(S(=O)(=O)O)c2cc(S(=O)(=O)O)cc(O)c12`, for which the growth was 106%.

Turning to `CNC(=O)c1c(NC(=O)c2ccc(C(C)(C)C)cc2)sc2c(CN(C)C)c(O)ccc12`, the growth is -60.5% (active).

Regarding `C=C(C)[C@@H]1CC[C@]2(COC(=O)c3ccccc3C(=O)O)CC[C@]3(C)[C@H](CC[C@@H]4[C@@]5(C)CCCNC(C)(C)[C@@H]5CC[C@]43C)[C@@H]12`, the growth is 52%. With `Cn1cc(-c2csc(-c3cn(CCN)c4ccccc34)n2)c2cccnc21` the figure was 23.2%; with `C=C(C)[C@@H]1CC[C@]2(COP(=O)(OCC)OCC)CC[C@]3(C)[C@H](CC[C@@H]4[C@@]5(C)CC[C@H](OP(=O)(OCC)OCC)C(C)(C)[C@@H]5CC[C@]43C)[C@@H]12`, 22.1%; with `COc1ccc(Cc2nnc(Nc3nc4ccccc4s3)s2)cc1`, 92.6%. `CCn1c2ccccc2c2cc(-n3nncc3-c3ccccc3)ccc21`: the growth was 46.4%. With `Clc1ccc2c(NCCCCNc3nc(N4CCOCC4)nc4ccccc34)ccnc2c1` the figure was 24.9%; with `N#Cc1c(N)nc2c(C#N)c(NC(=O)c3ccccc3)nn2c1-c1ccccc1`, 94.1%; with `C=CCCC1(C)NC(=O)NC1=O` (stereo not given), 99.3%. With `Cc1cccc(C)c1NC(=S)/N=C\c1c(O)[nH]c(=O)[nH]c1=O`, the growth is 114%. Turning to `C=C1C(=O)O[C@H]2[C@H]1CC/C(COC(=O)NCc1ccc(Cn3c(=O)sn(-c4ccc(OC)cc4)c3=O)cc1)=C\CC[C@@]1(C)O[C@@H]21`, the growth is 17.9%. With `Cc1ccc(/C=C/C(=O)c2ccc(N)cc2)c(C)c1` the figure was 88.7%.
